Activity calls are given as the source filed them. The calls were made as follows: active = hit-call score of the fitted dose curve at least 0.9, where 1 is the maximum; inactive = score below 0.9.
Test: CCTE_Shafer_MEA_acute_per_network_burst_electrodes_number_mean: CCTE's Neural Acute Assay for Mean Number of Electrodes in a Network Burst, Shafer Lab (AID 2284021);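 also: curves fitted for decreases only so hits reduce electrodes per burst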
Summary of the method: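 Rat primary cortical neurons on 48-well MEAs, DIV 13 or 15, were treated at 0.03-40 uM. Spikes were detected at 8x rms noise and recorded at 37 C. The mean electrodes per network burst in a 40 min exposure recording was expressed as percent change from a 40 min baseline.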

Structure (SMILES)	AC50	outcome
CCOc1cc(C(C)(C)C)ccc1C1COC(c2c(F)cccc2F)=N1 (stereo not given)	4.3 µM (active)	–
CNC(=O)Oc1cccc2ccccc12	–	inactive
CCOc1nc(F)cc2nc(S(=O)(=O)Nc3c(Cl)cccc3Cl)nn12	–	inactive
C=C(C)CN(CC)c1c([N+](=O)[O-])cc(C(F)(F)F)cc1[N+](=O)[O-]	–	inactive
CCCN(CC)CC1COC2(CCC(C(C)(C)C)CC2)O1 (stereo not given)	–	inactive
CC(C)C1(C)N=C(c2ncccc2C(=O)O)NC1=O (stereo not given)	–	inactive
Cc1nc(N(C)C)nc(OC(=O)N(C)C)c1C	–	inactive
N#CN=C1SCCN1Cc1ccc(Cl)nc1	–	inactive
CCCC(=NOCC)C1=C(O)CC(CC(C)SCC)CC1=O (stereo not given)	–	inactive
CCOC(=O)C(C)OC(=O)c1cc(Oc2ccc(C(F)(F)F)cc2Cl)ccc1[N+](=O)[O-] (stereo not given)	–	inactive

Reference: PubChem BioAssay (EPA / NIEHS)
